Yeast superoxide: caloric restriction mimetics inhibiting age-related superoxide in yeast. 330,000 compounds, 0.18% hits. superoxide response (% of plate mean), % at 10 µM. S. cerevisiae aged cells, superoxide DHE fluorescence; active compounds read low;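 active = superoxide response under a set limit, about three screen SD below normal, cut at about 65% in these data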;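 also: yeast aged for seven days with compound at 30 °C before DHE staining; 100% = average MFI of all compound-treated wells on the plate with controls excluded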
PolyA inh: blocks polyadenylation in yeast reporter cells; S. cerevisiae SKY197-pL101 polyadenylation reporter, beta-gal luminescence; efflux-impaired pdr1/pdr3 knockout yeast; score 100 = 6 SD above DMSO; activity score, % at 12 µM; 300,000 compounds, 0.02% hits; AID 1875;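 active = lowest replicate activity score at least 50, where 100 means six control SD above control mean; inconclusive = lowest score under 50 but half or more replicates reach 50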;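 also: yeast exposed to compound for 9 h at 30 °C; higher score means more reporter readthrough which indicates perturbed polyadenylation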
Platelet DG rel: platelet dense granule release activity. human platelet-rich plasma, SFLLRN dense granule ATP release, luminescence. inhibition, %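 (compounds screened at 7.5 µM in platelet-rich plasma)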. 300,000 compounds, 0.22% hits. AID 1663;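 active = mean replicate score, as percent of positive control, at or above 50; inconclusive = mean below 50 but at least one replicate at or above 50; inactive = mean and every replicate below 50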
Calb FLC: C. albicans growth modulation with fluconazole; C. albicans CaCi-2 (fluconazole-resistant clinical isolate) + fluconazole, Alamar Blue growth, 48 h; growth inhibition, % (concentration not given with the values); 300,000 compounds, 0.57% hits; AID 1979;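 active = growth inhibition above about 58% in most replicates, limit read from the data, passing the limit was not always enough; inconclusive = exactly half the replicates above a set limit; inactive = most replicates below a set limit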;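 also: all wells also contain fluconazole at 8 µg/ml as a sub-toxic cotreatment; 0% = median of DMSO wells and 100% = median of geldanamycin control wells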
SKKanGAS inh: inhibitors of SKKanGAS S. pyogenes growth in kanamycin (SK-promoter or general growth effect); BacTiter-Glo, 6 h; inhibition, % at 7.5 µM; 300,000 compounds, 1.3% hits;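 active = mean replicate score, as percent of positive control median, at least 50; inconclusive = mean below 50 but one replicate at or above 50; inactive = mean and every replicate below 50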;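 also: strain carries kanamycin resistance gene driven by streptokinase promoter and grows in 40 µg/ml kanamycin; loss of luminescence reflects streptokinase promoter inhibition or plain growth inhibition; 0% = median of DMSO wells and 100% = positive control at its reference dose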
* marks the source's active call; other numbers are inactive results; u = inconclusive; x = no result given. The list is not random: actives were taken first. Their share in the collection is about 2%.

SMILES	Yeast superoxide	PolyA inh	Platelet DG rel	Calb FLC	SKKanGAS inh
CCOC(=O)Cn1c(COc2ccccc2OC)[n+](C)c2ccccc21	85	2	3	1	-3
CCOc1ccc(-c2c(C)sc3nc[nH]c(=O)c23)cc1	100	1	5	15	-8
C=CCNC(=S)Nc1cccc2[nH]ncc12	100	14	10	20	1
CCOc1ccc(-c2c(C#N)c(N)nc3sc(C(=O)c4ccccc4)c(N)c23)cc1	86	-18	-6	0	4
Oc1ccc(/C=N/n2c(COc3ccccc3)n[nH]c2=S)cc1O	110	u	0	77*	2
Cc1ccccc1C(=O)NNC(=S)NC(=O)c1ccccc1	159	-47	-5	98*	48
Cc1ccc(C(=O)CC(=O)COc2ccc(Cl)cc2)cc1	84	0	-2	114*	64*
COc1ccccc1Nc1nc(N)nc(CN2CCN(Cc3ccccc3)CC2)n1	114	-5	0	-18	-18
Cc1c(C(=O)Nc2ccc3c(c2)OCCO3)sc2nc(-c3ccccc3)cn12	95	2	10	-5	70*
CS(=O)(=O)NN1C(=O)c2ccccc2NC1c1cccc2cccnc12 (stereo unspecified)	106	2	1	80*	-3
O/N=C/c1cc(Cl)ccc1OCc1cccc2ccccc12	86	-31	4	1	80*
CC(C)COc1ccc(C(=O)OCC(=O)N(C)CC(=O)Nc2ccc(F)cc2)cc1	117	-24	1	x	-1
Cc1ccc(S(=O)(=O)NNC(=O)c2ccc(NC(=O)C3CC3)cc2)cc1	89	x	x	111*	x
C/C(CC(=O)Nc1ccc(Cl)cc1Cl)=N\NC(=O)c1cnccn1	112	-3	8	-15	-2
CN(C)CCC1c2ccc(Cl)cc2CCc2cccnc21 (stereo unspecified) (tested in a mixture with another compound)	95	-15	1	10	16
CSc1ncc(CN2CCc3c([nH]c4ccccc34)C2C(C)(C)C)cn1 (stereo unspecified)	111	11	12	8	51*
CN1/C(=C\C=[N+](C)c2ccccc2)C(C)(C)c2ccccc21	104	-15	5	105*	-1
CCOC(=O)C(C(=O)OCC)N(C#N)c1nc(N(C)C)nc(N(C)C)n1	98	-7	-9	u	1
O=C(CSc1ccc(Cl)cc1)NC1=NN(c2ccccc2)C(=O)C1	100	11	0	-5	77*
Oc1ccc(Cl)cc1C1=Nc2ccccc2N=C(c2ccco2)C1	95	-17	1	-1	6
O=C(CSc1nnc(NC(=O)C2CC2)s1)Nc1ccccc1Cl	92	6	-3	11	0
CC1CCC(C(C)C)C(OC(=O)C[n+]2cccc(C(N)=O)c2)C1 (stereo unspecified)	113	-1	-2	4	3
C/C(CC(=O)Nc1ccc(Cl)c(C(F)(F)F)c1)=N\NC(=O)c1ccccc1O	101	19	12	-1	104*
Cc1cc(C)n(C(=O)CCCCCCCCC(=O)n2nc(C)cc2C)n1	105	-2	2	29	-6
CCCCn1c2nc3ccccc3nc2c2c(=O)n(CCC(C)C)cnc21	102	-5	-1	-24	8
SMILES	Yeast superoxide	PolyA inh	Platelet DG rel	Calb FLC	SKKanGAS inh
CC1(C)CC(=O)C2=C(C1)N=C1c3ccccc3C(=O)C1C2c1ccc(Cl)cc1 (stereo unspecified)	104	12	-15	65	50*
Cc1[nH]n(C)c(=O)c1C(=O)c1c(-c2ccccc2Cl)noc1C	65*	-25	-4	8	0
CC(=O)c1c(C)nn(CC(=O)NC2CCCN(Cc3ccc(CC(C)C)cc3)C2)c1C (stereo unspecified)	87	-14	77*	17	8
CCN(C(=O)COC(=O)c1cc([N+](=O)[O-])ccc1N1CCOCC1)C1CCCCC1	100	5	4	-10	12
N#Cc1ccc(C(=O)Nc2nnc(-c3ccccn3)o2)cc1	100	12	-1	6	4
Cc1ccc(C)c(NC(=S)NNC(=O)c2csc(C(C)C)c2)c1	97	-20	10	92*	-11
Cn1nc(-c2ccccn2)nc2c(=O)n(C)c(=O)nc1-2	114	u	148*	4	52*
COc1ccc(/C=C2\SC(=S)N(NS(=O)(=O)c3ccc(C)cc3)C2=O)c(OC)c1	117	-12	-8	52	21
COc1ccc(OCC(=O)NNC(=S)NC(=O)c2ccc([N+](=O)[O-])cc2)cc1	118	0	18	-27	-2
COc1ccc(NC(=S)NC(NC(=O)c2ccc(Cl)cc2Cl)C(Cl)(Cl)Cl)c([N+](=O)[O-])c1 (stereo unspecified)	84	20	-6	-6	50*
O=[N+]([O-])c1ccc(N2CCCCC2)c(Cl)c1N1CCCCC1	92	-21	0	-10	93*
CCOC(=O)C1CCN(c2ncnc3cc(OC)c(OC)cc23)CC1	91	6	58*	-2	-2
Fc1ccc(CSc2ncnc3sc4c(c23)CCCC4)cc1	102	8	-3	-2	77*
CCN1CCN(C(=O)C2CCN(C(=O)c3cc4sccc4n3CC)CC2)CC1	85	-5	0	6	-5
CCOc1cccc2sc(Nc3nc4ccc(NC(C)=O)cc4s3)nc12	99	-17	4	25	71*
Cc1ccc(C2C3=C(CC(C)(C)CC3=O)N=C3c4ccccc4C(=O)C32)cc1 (stereo unspecified)	96	7	7	85*	20
CC(=O)N1CN(C2CC(C)(C)NC(C)(C)C2)Cc2c1sc1c2CCCC1	95	24	0	2	2
CCN1C(=O)/C(=C\c2ccc(-c3cccc(C(=O)OC)c3)o2)SC1=Nc1ccc(C(=O)O)cc1	80	-35	1	10	46
COc1ccccc1CNC(=O)c1cc(C)nn1-c1ccccc1	44*	8	5	-3	3
Cc1ccc(N2CC(C(=O)OCC(=O)Nc3ccccc3C)CC2=O)cc1 (stereo unspecified)	107	x	x	x	x
COc1ccc(C(=O)Cn2nnc(-c3ccccc3NC(=O)c3ccco3)n2)cc1	94	14	1	-26	55*
COc1ccc2ccccc2c1/C=N/NC(=O)c1cccc(Br)c1	102	-11	-7	16	-11
CC(C)NC(=O)c1ccc2c3n(nc2c1)-c1ccccc1CO3	99	-23	49	-3	10
Oc1ccccc1-c1cc(-c2ccc(F)cc2)n[nH]1	127	-2	6	4	1
CC[n+]1c(/C=C/c2ccc(N(C)C)cc2)ccc2ccccc21	90	-15	6	-4	22
COc1ccc(C(=O)N2CCN(c3ccc(N4CCOCC4)nn3)CC2)cc1OC	104	3	-9	2	-5
Cc1ccccc1/C=N/Nc1nc2ccccc2[nH]1	104	-6	-1	6	68*
O=C(NC12CC3CC(CC(C3)C1)C2)c1ccc(-c2ccc(Br)cc2)o1	106	13	15	0	56*

Bioassay records as filed in PubChem BioAssay.
